Consider 40 compounds from PubChem BioAssay (EPA / NIEHS).

Activity calls are given as the source filed them. How the source made its calls: active means hit-call score of the fitted dose curve at least 0.9, where 1 is the maximum; inactive means score below 0.9.

Read-out in this test: cysteine-aspartic acid protease (CASP8), CASP8 (gene 841)
Nature of the test: LTEA_HepaRG_CASP8: Life Technologies and Expression Analysis (LTEA) Assay for cysteine-aspartic acid protease (CASP8) using HepaRG (AID 2283480). The note with it: mRNA level, 48 h; actives raise or lower the signal. The protocol: LTEA_HepaRG is a cell based, multiplexed-readout assay that uses HepaRG, a human liver cell line, with measurements taken at 48 hours after chemical dosing on a 96-well plate.LTEA_HepaRG_CASP8 is one of 102 assay component(s) measured in the LTEA HepaRG cell culture assay. It is a marker of Cell proliferation, survival, death.Data from the assay component LTEA_HepaRG_CASP8 was analyzed into 1 endpoint. This assay endpoint, LTEA_HepaRG_CASP8, was analyzed with bidirectional fitting relative to DMSO as the negative control and baseline of activity. Using a type of inducible reporter, measures of mRNA induction for gain or loss-of-signal activity can be used to understand regulation of transcription factor activity. To generalize the intended target to other relatable targets, this assay endpoint is annotated to the protease intended target family, where the subfamily is cysteine protease.
A total of 1060 chemcials from the ToxCast library were tested in eight-point concentration-response experiments. Cell culture and cytotoxicity assays were conducted at Thermo Fisher Scientific's Custom Services facility (Madison, WI). A single lot of human HepaRG cells (Thermo Fisher Scientific, Frederick, MD) was used for the cell culture experiments. 96-well format collagen type I coated plates of human HepaRG cells were prepared using established methods. Briefly, cryopreserved HepaRG cells were thawed, plated at a density of approximately 100,000 cells/well in HepaRG Thaw, Plate, and General Purpose media (HPRG770, Thermo Fisher Scientific), and incubated for 48 hours. 0.5% DMSO was selected as vehicle control to balance the requisite need of DMSO in HepaRG cultures to maintain differentiation (for example, baseline metabolism, proportions of hepatocytes vs. cholangiocytes), while enabling further hepatic receptor pathway activation (for example, PXR and CAR) in response to chemical exposure. 48 hours after plating, the culture medium was replaced with HepaRG Serum-Free Incudtion Media. Cells were exposed to each test chemical in duplicate and maintained in CO2 incubators for another 48 hours. Chemical plates were thawed to room temperature and 200x concentrations of treatment groups were prepared. 8-point conentration-reponse curves were made with the highest exposure at 100 uM, followed by half-log dilutions, all in 0.5% DMSO. Each test plate contained variouse controls, induction positive controls (1mM phenobarbital), cytotoxicity positive controls ([…] aflatoxin B1), vehicle controls (0.5% DMSO), and total lysis controls (0.5% DMSO). Cell morphology images were taken using an Essen IncuCyte FLR automated microscope, with six 96-well plates imaged in about 24 minutes. Images were captured and exported and JPEG files. Spent culture media was transfered to black-well plates for the LDH assay, and remaining media was sorted at -80 C for later use. Cells were treated with RLT buffer and frozen until shipped for gene expression analysis. Total RNA was isolated from the cell suspension in 75 uL of Buffer RLT (Qiagen, Germantown, MD 20874) by Quintiles/Expression Analysis (Durham, NC) using a custom isolation procedure. Total RNA from each plate well was transferred to a preamplification plate. Fluidigm's 96.96 Dynamic ArrayTM (Fluidigm, Amsterdam, the Netherlands) technology was used for gene expression analyses by quantitative reverse transcription polymerase chain reaction (qRT-PCR, performed by Quintiles/Expression Analysis, Durham, NC)89. Standard TaqManTM Assays (Applied Biosystems/ThermoFisher Scientific, Foster City, CA) were used to assess the expression of 93 genes selected based on their selectivity and sensitivity to important hepatic receptors known to be modulated by environmental chemicals; importance in human hepatocyte functionality; and hepatotoxicity. […]
Regarding `CCCCOC(=O)CC(CC(=O)OCCCC)(OC(C)=O)C(=O)OCCCC`, the outcome was inactive.
Still for that read-out and setting: with `Clc1cc(Cl)c2c(c1)N=C1CCCCCN1C2` the entry was “inactive”; with `CC1(C)NC(=O)N(c2ccc([N+](=O)[O-])c(C(F)(F)F)c2)C1=O`, “inactive”.
Same read-out and setting: with `O=C(OCCCCCCOC(=O)c1ccccc1)c1ccccc1` the entry was “inactive”; with `CCOC(=O)O[C@H](C)OC(=O)c1ccc2c(c1)cc(C(=O)NC1CCN(C(C)C)CC1)n2Cc1cc(-c2ccc(Cl)s2)on1`, “inactive”; with `CC(C)(c1cc(Br)c(O)c(Br)c1)c1cc(Br)c(O)c(Br)c1`, “inactive”.
The same measure, in the same setting: with `O=C1CCC(C2CCCCC2)CC1` the entry was “inactive”; with `CCCCCCCC[Si](OCC)(OCC)OCC`, “inactive”.
As to `O=C1c2ccccc2C(=O)N1CCc1noc(-c2ccc(CN3CCCCCC3)s2)n1`, the compound was classed as inactive.
Still for that read-out and setting: for `O=C(O)c1ccccc1-n1cc(C(=O)O)c(=O)c2cc(Nc3c(F)cc(F)cc3Cl)c(Cl)cc21` the value was “inactive”; for `C[C@]12CC[C@@H]3c4ccc(O)cc4CC[C@H]3[C@@H]1CC[C@H]2O`, “inactive”.
On to `O=C=NCCCCCCN=C=O`, for which the compound was classed as inactive.
Still for that read-out and setting: for `Cc1ccc(C(C)C)cc1` the value was “inactive”.
Same read-out and setting: with `CCCC(=O)OCCC(C)C` the entry was “inactive”; with `O=C1O[C@H]([C@@H](O)CO)C(O)=C1O`, “inactive”.
As for `Cc1c2ccccc2c(C)c2c1ccc1ccccc12`, the compound was called inactive.
Still for that read-out and setting: for `O=C(O)c1ccccc1C(=O)OCc1ccccc1` the value was “inactive”; for `Oc1ccc2ccccc2c1`, “inactive”; for `C[C@]12CC[C@@H]3c4ccc(O)cc4CC[C@H]3[C@@H]1CCC2=O`, “inactive”.
Consider `O=C(O)Cn1c(=O)n(Cc2ccc(Br)cc2F)c(=O)c2ccc(Cl)cc21`, for which the call was inactive.
On to `COc1cccc([C@H](O)C2CCN(CCc3ccc(F)cc3)CC2)c1OC`, for which the call was inactive.
The same measure, in the same setting: with `Oc1ccccc1` the entry was “inactive”; with `OCCO`, “inactive”.
Regarding `CC(C)(C)c1csc(-c2cc3cc(OCc4ccccc4CC(=O)O)ccc3o2)n1`, the compound was called inactive.
Still for that read-out and setting: for `Cc1cn([C@H]2C[C@H](N=[N+]=[N-])[C@@H](CO)O2)c(=O)[nH]c1=O` the value was “inactive”; for `Cc1ccc2oc(CN(Cc3ccccc3)C(=O)Nc3c(F)cc(F)cc3F)c(-c3ccc(Cl)cc3)c2c1`, “inactive”.
Take `Cc1ncc(CO)c(CO)c1O`: the compound was classed as inactive.
Still for that read-out and setting: with `CCCCCCCCCCCO` the entry was “inactive”; with `c1ccc2n[nH]nc2c1`, “inactive”.
A word on the AC50: it is the midpoint of the concentration-response curve, whichever way the signal moves. Take `COc1ccc2cc(S(=O)(=O)N[C@H](CC(=O)N[C@H](Cc3ccc(CN4[C@H](C)CCC[C@@H]4C)cc3)C(=O)N(C)C(C)C)c3ccc4c(c3)OCO4)ccc2c1`: the AC50 is 25.1 µM (active).
`CCCCCCCCOc1ccc(C(=O)c2ccccc2)c(O)c1`: the result was inactive.
Still for that read-out and setting: for `CCO[Si](CCCNC(N)=O)(OCC)OCC` the value was “inactive”; for `CCCCCCCCCC(=O)O`, “inactive”; for `CN1C(=O)CC[C@H]1c1cccnc1`, “inactive”.
In the case of `O=C(O)Cc1cc(I)c(Oc2ccc(O)c(I)c2)c(I)c1`, the compound was classed as inactive.
The same measure, in the same setting: with `CCCCCCCCN(C)CCCCCCCC` the entry was “inactive”.
The same measure, in the same setting: with `O=CCCCC=O` the entry was “inactive”; with `CN(C[C@@H](CC[N+]12CCC(C3CCCCC3)(CC1)CC2)c1ccc(Cl)c(Cl)c1)C(=O)c1cc(C(F)(F)F)cc(C(F)(F)F)c1`, “inactive”.
Still for that read-out and setting: with `Cc1oc2c(NC(=O)c3c(Cl)cccc3Cl)cccc2c1C(C)(C)O` the entry was “inactive”.
With `Cc1occc1C(=O)Nc1ccc(C(=O)N2CCC(F)(F)/C(=C\C(=O)N3CCC(N4CCCCC4)CC3)c3ccccc32)cc1`, the result was inactive.
